From PubChem BioAssay AID1030 (National Center for Advancing Translational Sciences (NCATS), 2008)
Among all 220,000 compounds or so, about 16,000 (7.3%) were called active. Entries that show only a call come without a potency. Inconclusive results (about 25%) are left out. Many of the other results were omitted from the sample, so actives are more common in it than they were. Values without a mark were called inactive. Calls come from the whole dose curve; as a rule, active = well fitted inhibition curve with a large enough effect (not every such curve was filed as active); inconclusive = small, poorly fitted or top-dose-only effect, or another doubt; inactive = no such curve, though single readings can be large or run the other way.
Potency is the fitted concentration of half-maximal effect.

What follows are compounds tested against Aldehyde dehydrogenase 1A1 (Homo sapiens) (UniProt P00352) (assay: qHTS Assay for Inhibitors of Aldehyde Dehydrogenase 1 (ALDH1A1)). Conditions: Purified ALDH1A1, NADH fluorescence, propionaldehyde substrate; series mostly up to 75.3 µM.
Aldehyde dehydrogenase 1A1 (Homo sapiens), sequence (P00352 whole entry, looked up): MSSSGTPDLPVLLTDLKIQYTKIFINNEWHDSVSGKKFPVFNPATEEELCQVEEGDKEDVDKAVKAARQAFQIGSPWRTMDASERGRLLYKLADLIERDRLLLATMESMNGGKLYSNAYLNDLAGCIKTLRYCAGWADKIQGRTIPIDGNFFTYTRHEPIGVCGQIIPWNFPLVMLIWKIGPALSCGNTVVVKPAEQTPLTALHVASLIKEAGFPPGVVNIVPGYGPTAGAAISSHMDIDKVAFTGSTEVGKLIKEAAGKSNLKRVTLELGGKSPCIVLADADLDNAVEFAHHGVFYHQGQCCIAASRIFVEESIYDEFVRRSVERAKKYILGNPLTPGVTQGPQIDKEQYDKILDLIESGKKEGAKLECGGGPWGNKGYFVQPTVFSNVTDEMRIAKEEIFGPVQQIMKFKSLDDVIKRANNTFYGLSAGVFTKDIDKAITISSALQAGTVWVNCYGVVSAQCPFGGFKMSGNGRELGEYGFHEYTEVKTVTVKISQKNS
With `CC(C)n1c(=O)c(C=Nc2ccc(Br)cc2)c(O)n(Cc2ccco2)c1=O` the Potency was 14.1 µM (active).
With `CC(=O)NBr` the Potency was “inactive”.
For `CCCCCCCCCCCCCC(=O)O[C@@H]1[C@@H](C)[C@@]2(O)[C@@H](C=C(CO)C[C@]3(O)C(=O)C(C)=C[C@@H]23)[C@@H]2C(C)(C)[C@]12OC(C)=O`, the Potency was “inactive”.
`c1ccc(Cc2nn3c(Cn4cnc5ccccc54)nnc3s2)cc1` was tested, and the Potency was 2.24 µM (active).
`O=C1NC(=O)N(c2ccccc2)C(=O)/C1=C/c1ccc([N+](=O)[O-])s1` was tested, and the Potency was 22.4 µM (active).
In the case of `CCN(CC)P(=O)(Oc1cccc(C)c1)N(CC)CC`, the Potency is reported as “inactive”.
With `Cc1ccccc1N1C(=O)NC(=O)/C(=C\c2cc(C)n(C)c2C)C1=O` the Potency was “inactive”.
For `c1ccc2sc(C3CCCNC3)nc2c1` (stereo not drawn), the Potency was “inactive”.
In the case of `NCC[Se][Se]CCN`, the Potency is reported as 3.55 µM (active).
`CCc1cccc2c(C#N)cn(CC(=O)N3CCOCC3)c12` was tested, and the Potency was “inactive”.
Compound `CCN(CC)CCn1ncc2c(N)ncnc21` has an activity, negative = inhibition of 1.51% [at 13.5 µM].
In the case of `CN(C)CCCN=Cc1c(O)n(Cc2ccco2)c(=O)[nH]c1=O`, the Potency is reported as “inactive”.
`O=c1oc2ccccc2c(O)c1C(c1ccccc1O)c1c(O)c2ccccc2oc1=O` was tested, and the Potency was “inactive”.
`CCc1nnc(NS(=O)(=O)c2ccc(N=Cc3c(O)n(-c4ccccc4)c(=O)[nH]c3=O)cc2)s1` was tested, and the Potency was “inactive”.
`O=c1c2ccccc2nc(-c2ccccc2)n1-c1ccccn1` was tested, and the Potency was “inactive”.
`CCC1(c2ccccc2)C(=O)NC(=O)N(C)C1=O` (stereo not drawn) was tested, and the Potency was “inactive”.
With `O=C(c1cc(S(=O)(=O)N2CCOCC2)ccc1F)N1CCC2(CC1)OCCO2` the Potency was “inactive”.
In the case of `CC(C)N(CC#CCC1(O)c2ccccc2-c2ccccc21)C(C)C`, the Potency is reported as “inactive”.
With `Cc1cc(C=C2C(=O)NC(=O)NC2=O)c(C)n1-c1ccncc1` the Potency was 14.1 µM (active).
In the case of `Cc1ccc(-n2c(C)cc(/C=C3\C(=O)NC(=O)N(C)C3=O)c2C)cc1C`, the Potency is reported as 17.8 µM (active).
`c1cncc(CNCCc2c[nH]c3ccccc23)c1` was tested, and the Potency was “inactive”.
With `CSC1=NP(=S)(SC)N(C)c2nc3n(c21)CCC3` (stereo not drawn) the Potency was “inactive”.
`C[C@@]1([C@@H](NP(=O)(c2ccccc2)c2ccccc2)c2ccccc2)C[C@H]1CCO` was tested, and the Potency was “inactive”.
With `Cc1ccc(-c2nn(CCC#N)cc2C(=O)O)cc1C` the Potency was “inactive”.
For `CCOC(=O)C1CN(C)CCC1=O` (stereo not drawn), the Potency was “inactive”.
In the case of `CCC(C)C(=O)O[C@@H]1C[C@@]2(C)C(c3ccoc3)OC(=O)CC23OC2(C)O[C@@]14[C@@]1(C)C(CC(=O)OC)C5(C)CC1(O)C(O)(C5OC(=O)C1(C)OC1C)C(OC(C)=O)[C@@]34O2` (stereo partly drawn), the Potency is reported as “inactive”.
With `Cc1ccc(N(C)C(=O)Oc2cccc3ccc(C)nc23)cc1` the Potency was “inactive”.
For `C[C@@H]1C[C@@H]2O[C@H]2/C=C\C=C\C(=O)Cc2c(Cl)c(O)cc(O)c2C(=O)O1`, the Potency was “inactive”.
`CN1C2C=C(N(C(=O)c3ccc(Cl)cc3)c3ccccc3)CC1CC2` (stereo not drawn) was tested, and the Potency was “inactive”.
`O=C(C1CC(=O)N(C2CCCC2)C1)N1CCC2(CC1)OCCO2` (stereo not drawn) was tested, and the Potency was “inactive”.
In the case of `C1CC[C@H]([C@@]23C[C@H](C[C@H]4CCCN[C@H]42)[C@@H]2CCCCN2C3)NC1`, the Potency is reported as “inactive”.
In the case of `O=C1C2CCN(CC2)C1(CO)CO`, the Potency is reported as “inactive”.
With `Cc1cccc([C@H](C)c2cnc[nH]2)c1C` the Potency was “inactive”.
